IL1B secr inh: inhibitors of inflammasome signaling (IL-1 beta secretion). THP-1 LPS/ATP IL-1B secretion, AlphaLISA, 16 h; stronger effect = lower value. activity change, % at 57.5 µM. 360,000 tested, 4.7% active. AID 743279; in the data active = activity change below about -50%; inconclusive = mostly about -30% to -49%; note: % is set by controls: 0 for no effect and ±100 for the full control effect
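Secreted IL-1B measured by AlphaLISA bead assay after 16 h compound exposure of THP-1 cells; compounds (final up to 57.5 uM) added 1 h before LPS (250 ng/mL) and ATP (1.25 mM) stimulation; lower signal means less secretion.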
TDP1 block: TDP1 (human) enzyme inhibition | Q9NUW8 | Potency, µM (doses to about 130 µM), inactives show at the top dose activity change, negative = inhibition, actives largely listed as inhibitors | AID 485290 | 350,000 tested, 0.28% active | recombinant TDP1, AlphaScreen DNA substrate cleavage; note: potency is the fitted concentration of half-maximal effect; % is set by controls: 0 for no effect and ±100 for the full control effect; nearly all actives have a fitted effect of over 40% in size
Target sequence (Q9NUW8 whole entry, looked up): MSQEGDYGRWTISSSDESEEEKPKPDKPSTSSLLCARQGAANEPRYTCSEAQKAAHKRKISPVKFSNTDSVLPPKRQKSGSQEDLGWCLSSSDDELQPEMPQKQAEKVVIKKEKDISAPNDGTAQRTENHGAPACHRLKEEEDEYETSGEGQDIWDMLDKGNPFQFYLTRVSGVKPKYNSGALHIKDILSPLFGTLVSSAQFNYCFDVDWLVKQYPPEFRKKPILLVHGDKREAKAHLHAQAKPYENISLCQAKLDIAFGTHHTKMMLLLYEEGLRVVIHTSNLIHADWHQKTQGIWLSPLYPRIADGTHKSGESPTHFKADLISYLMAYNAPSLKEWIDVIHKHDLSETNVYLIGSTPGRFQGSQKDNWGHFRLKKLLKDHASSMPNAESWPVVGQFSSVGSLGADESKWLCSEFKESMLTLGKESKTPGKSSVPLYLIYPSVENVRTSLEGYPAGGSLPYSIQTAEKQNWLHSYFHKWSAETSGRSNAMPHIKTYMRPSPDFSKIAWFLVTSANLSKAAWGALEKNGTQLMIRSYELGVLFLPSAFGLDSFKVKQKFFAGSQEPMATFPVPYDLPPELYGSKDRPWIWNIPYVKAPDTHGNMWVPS
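Recombinant human Tdp1 (E. coli-expressed, 1 nM final) preincubated with compounds 15 min at room temperature, then 5'-biotin/3'-phosphotyrosine-FITC DNA substrate (15 nM final) added for 5 min. AlphaScreen beads (10 ug/ml final) added 10 min; cleavage lowers signal.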
TGFb inhibitor: blocks TGF-b signaling. HepG2 CAGA-GFP TGF-b/SMAD3 reporter, GFP fluorescence, 18 h; TGF-beta stimulated, 500 pg/mL final. 410,000 tested, 1.2% active. Potency, µM (highest dose often 46.1 µM), without a hit: top-dose activity, negative = inhibition, actives largely listed as inhibitors; note: potency is the fitted concentration of half-maximal effect; % is set by controls: 0 for no effect and ±100 for the full control effect; nearly all actives have a fitted effect of over 65% in size
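Read-out: total well GFP (ex488/em500-530) summed from mean per-cell fluorescence. Cells: HEPG2 CAGA-GFP, 1% FBS DMEM, 18 h at 37 degrees C with 500 pg/mL final TGF-beta. Unstimulated wells served as the full-inhibition control; stimulated DMSO wells = 0%.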
HepG2 tox: kills HepG2 cells in TGF-b inhibitor counter-screen | HepG2 CAGA-GFP viability, ATP luminescence, 18 h | Potency, µM (series often up to 46.1 µM), inactives show at the highest dose activity change, negative = cytotoxicity, hits mostly cytotoxic | 410,000 tested, 0.76% active | AID 588856; note: potency is the fitted concentration of half-maximal effect
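HepG2 CAGA-GFP cells (1000/well, DMEM with 1% FBS) received compound, then TGF-beta at 500 pg/mL final, and were incubated 18 hours at 37 degrees C. Viability was read by CellTiter-Glo luminescence. Media-only wells were set as complete cell-killing and DMSO as no toxicity.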
TDP1 cell CPT: DT40-hTDP1 cell growth loss with CPT | chicken DT40 Tdp1-/-;hTDP1 cells + 20 nM CPT, ATP luminescence, 48 h | Potency, µM (highest dose often 46.2 µM), without a hit: at the highest dose activity change, negative = growth inhibition, usual class: inhibitors | 420,000 tested, 12% active | AID 686979; note: potency is the fitted concentration of half-maximal effect; % is set by controls: 0 for no effect and ±100 for the full control effect; nearly all actives have a fitted effect of over 55% in size
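Chicken DT40 Tdp1-/- cells complemented with human TDP1, 400 cells/well, exposed to compounds plus 20 nM camptothecin for at least 48 h at 37 C; viability read as ATP content by CellTiter-Glo luminescence.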
TDP1 cell noCPT: qHTS for Inhibitors of human tyrosyl-DNA phosphodiesterase 1 (TDP1): qHTS in cells in absence of CPT; DT40 Tdp1-/- hTDP1 cells, no CPT, ATP luminescence, 48 h; Potency, µM (doses to about 46.2 µM), inactives show at the top dose activity change, negative = growth inhibition, most hits filed as inhibitors; 420,000 tested, 15% active; AID 686978, 2013; note: potency is the fitted concentration of half-maximal effect; % is set by controls: 0 for no effect and ±100 for the full control effect; nearly all actives have a fitted effect of over 55% in size
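Luminescent ATP content (CellTiter-Glo) served as the growth readout. Knockout chicken DT40 cells expressing human TDP1 were exposed to compounds without camptothecin for a minimum 48 hr at 37 °C.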
An asterisk follows results filed as active; [ ] = remark or other dose. The list is not random: actives were taken first. Their share in the collection is about 19%. Unless noted, calls come from the whole dose curve; as a rule, active = well fitted curve in the direction sought with a large enough effect; inconclusive = small, poorly fitted or top-dose-only effect, or another doubt; inactive = no such curve, though single readings can be large; an effect the other way counts as inactive or inconclusive.

Screening COc1ccccc1/C=C/C=N/n1c(-c2ccccc2)n[nH]c1=S returned IL1B secr inh 26, TDP1 block 8%, TGFb inhibitor -2%, HepG2 tox -13%, TDP1 cell CPT inconclusive and TDP1 cell noCPT 21µM*.
CCN(CC)CCN(C)c1ccc(/C=C/c2ccnc3ccccc23)cc1 was read as TGFb inhibitor inconclusive, HepG2 tox -55%, TDP1 cell CPT inconclusive and TDP1 cell noCPT inconclusive.
CCCN1C(=O)C(NC(=O)c2ccccc2OC)(C(F)(F)F)C(C(=O)OC)=C1C (centres undefined) was read as TDP1 block -3%, TGFb inhibitor -29%, HepG2 tox -2%, TDP1 cell CPT inconclusive and TDP1 cell noCPT inconclusive.
Cc1c(P(=S)(c2ccccc2)c2ccccc2)c2ccccc2n1Cc1ccccc1 was read as TDP1 block 0%.
`CCN1CCN(c2cc(C)c3cc(NC(=O)c4cncc(Br)c4)ccc3n2)CC1` gave IL1B secr inh -54*, TDP1 block 10%, TGFb inhibitor -2%, HepG2 tox -47%, TDP1 cell CPT inconclusive and TDP1 cell noCPT inconclusive.
`COc1cc(NC(=O)c2n[nH]c(=O)c3ccccc23)cc(OC)c1` gave IL1B secr inh -6, TDP1 block 5%, TGFb inhibitor -9%, HepG2 tox -26%, TDP1 cell CPT -11% and TDP1 cell noCPT -6%.
Screening O=C(Cc1ccccc1Cl)Nc1cccc(S(=O)(=O)N2CCCCCC2)c1 returned IL1B secr inh -52*, TDP1 block -2%, TGFb inhibitor -14%, HepG2 tox -1%, TDP1 cell CPT -7% and TDP1 cell noCPT -6%.
Cc1cc(C)cc(C(=O)N(c2ccccn2)C(C)c2ccco2)c1 (centres undefined) was read as IL1B secr inh 12, TDP1 block 4%, TGFb inhibitor 10%, HepG2 tox 0%, TDP1 cell CPT inconclusive and TDP1 cell noCPT 15µM*.
C=C(C)C(=O)/C=C/c1ccc(C(F)(F)F)cc1 was read as TDP1 block 6%.
`CCC(C)NCCOCCOc1cc(C)c(Cl)c(C)c1` (centres undefined) gave IL1B secr inh inconclusive, TDP1 block 3%, TGFb inhibitor -23%, HepG2 tox -14%, TDP1 cell CPT 26µM* and TDP1 cell noCPT 15µM*.
Cc1ccc(C(C(=O)NCc2ccccc2)N(Cc2cccs2)C(=O)c2ccc3c(c2)OCCO3)cc1 (centres undefined) was read as IL1B secr inh -7, TDP1 block 3%, TGFb inhibitor -6%, HepG2 tox -12%, TDP1 cell CPT 9.2µM* and TDP1 cell noCPT 3.7µM*.
`CC(C)(C)C(=O)N1CCN(c2ccc([N+](=O)[O-])cc2-n2cccc2)CC1` gave IL1B secr inh -5, TDP1 block 6%, TGFb inhibitor 1%, HepG2 tox -14%, TDP1 cell CPT inconclusive and TDP1 cell noCPT 21µM*.
Screening Cc1cc(C)cc(N=c2c([N+](=O)[O-])nn(-c3cccc(Cl)c3)n2O)c1 returned IL1B secr inh -1, TDP1 block 7%, TGFb inhibitor -28%, HepG2 tox -27%, TDP1 cell CPT 11µM* and TDP1 cell noCPT inconclusive.
Screening Cc1ccc(Cl)cc1N1CCN(C(=O)Cc2c(C(=O)O)c(C)cn2C)CC1 returned TDP1 block 1%, TGFb inhibitor 19%, HepG2 tox 8%, TDP1 cell CPT inconclusive and TDP1 cell noCPT -13%.
For COc1ccc(Cl)cc1N(C)C(=O)Cc1noc2ccc(C)cc12 the results were TDP1 block 5%, TGFb inhibitor -2%, HepG2 tox -19%, TDP1 cell CPT 16µM* and TDP1 cell noCPT 18µM*.
CC1CCCN(S(=O)(=O)c2ccc(C(=O)Nc3nnc(-c4ccccc4Cl)o3)cc2)C1 (centres undefined) was read as IL1B secr inh 17, TDP1 block 5%, TGFb inhibitor -6%, HepG2 tox -51%, TDP1 cell CPT 2.9µM* and TDP1 cell noCPT 6.5µM*.
For COc1ccccc1CNC(=O)c1cc2cccc3c2n1CC(C)S3 (centres undefined) the results were TDP1 block 3%, TGFb inhibitor 0%, HepG2 tox -37%, TDP1 cell CPT 21µM* and TDP1 cell noCPT 23µM*.
O=C(NNC(=O)c1ccc([N+](=O)[O-])cc1C(=O)O)c1ccncc1 was read as IL1B secr inh 42, TGFb inhibitor -10%, HepG2 tox 1%, TDP1 cell CPT 8% and TDP1 cell noCPT 8%.
`Cc1cc(C)n(-c2ccc(C(=O)N3CCc4ccccc43)cc2)n1` gave IL1B secr inh inconclusive, TDP1 block 8%, TGFb inhibitor -7%, HepG2 tox -25%, TDP1 cell CPT inconclusive and TDP1 cell noCPT 16µM*.
COc1ccc(C2/C=C\CN(C(=O)C3CCCCC3)CC(=O)N2Cc2ccc(F)cc2)cc1 (centres undefined) was read as IL1B secr inh -13, TDP1 block 5%, TGFb inhibitor inconclusive, HepG2 tox -15%, TDP1 cell CPT inconclusive and TDP1 cell noCPT inconclusive.
`COC(=O)Cc1cc(=O)[nH]c(/N=C(\N)Nc2ccc(C)cc2)n1` gave IL1B secr inh 13, TDP1 block 0%, TGFb inhibitor -3%, HepG2 tox -2%, TDP1 cell CPT -2% and TDP1 cell noCPT -8%.
For Cc1cccc2c1-c1sc(C(=O)N(C)c3cccc(Cl)c3)cc1CO2 the results were TDP1 block inconclusive, TGFb inhibitor inconclusive, HepG2 tox -25%, TDP1 cell CPT 16µM* and TDP1 cell noCPT inconclusive.
Screening Cc1ccc(CNc2nc(CN3CCNC(=O)C3)nc3ccccc23)o1 returned TDP1 cell CPT inconclusive and TDP1 cell noCPT -22%.
For CCc1ccc2[nH]c(=O)c(CN(CCN(C)C)C(=O)Nc3ccccc3OC)cc2c1 the results were IL1B secr inh inconclusive, TDP1 block 4%, TGFb inhibitor 29%, HepG2 tox -23%, TDP1 cell CPT inconclusive and TDP1 cell noCPT inconclusive.
